Reference: PubChem BioAssay (NCI)
Compounds without any hit were thinned out: in the full panel of roughly 79,000, 15% have a hit. Activity calls are given as the source filed them. No stated cut-off is given here; in the data, active means growth inhibition above about 70%; inactive means the rest.

Assay: NCI Yeast Anticancer Drug Screen. Data for the mlh1 rad18 strain (AID 175)
Conditions: S. cerevisiae mlh1 rad18 strain growth inhibition; at 5.0 µM (retest, dose inferred, filed as 0.5); active compounds read high
Procedure, shortened: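 Test agents were incubated with a yeast strain of defined genotype (DNA damage repair defect). Inhibition of growth was derived by comparison with vehicle-exposed cultures.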

SMILES	growth inhibition
Cc1cc(O)c(C(=O)/C=C/c2cccnc2)c(=O)[nH]1	8% (inactive)
Oc1ccccc1C(=NNc1ccccc1)c1ccccc1O	70% (active)
Cn1c(=S)c2[nH]c(SCCN3CCCCC3)nc2n(C)c1=O	22% (inactive)
Cc1cc(=O)n(-c2cc3cccccc-3n2)[nH]1	-1% (inactive)
CC(=O)OCC1OC(n2c(O)c(N=NC(N)=S)c3ccc([N+](=O)[O-])cc32)C(OC(C)=O)C1OC(C)=O (centres undefined)	-1% (inactive)
COC(=O)NNc1c([N+](=O)[O-])cnn(-c2ccccc2)c1=O	-11% (inactive)
CC(=O)N(C1=C(Cl)C(=O)c2ccccc2C1=O)c1ccc(F)cc1	39% (inactive)
COC(=O)CC1c2cc(OC)c3cccc(OC)c3c2CCC1(C)C(=O)OC (centres undefined)	94% (active)
CC[n+]1c(/C=C/c2ccc(N(C)C)cc2)ccc2ccccc21	13% (inactive)
COc1ccc(SC2=C(N(C)C)C(=O)c3ccccc3C2=O)cc1	11% (inactive)
C1=C(c2ccccc2)C(=Nc2ccccc2)SC1=Nc1ccccc1	38% (inactive)
Cc1c(O)c(Br)c(Br)c(Br)c1Br	87% (active)
CC1(C)OC(C(COC(=O)c2ccc([N+](=O)[O-])cc2)OS(=O)(=O)c2ccc([N+](=O)[O-])cc2)C(C(SCc2ccccc2)SCc2ccccc2)O1 (centres undefined)	8% (inactive)
Cc1cccc(Cc2ccc(Cl)cc2)c1O	-2% (inactive)
C=C(CN(C)C)C(=O)c1ccccc1[N+](=O)[O-]	8% (inactive)
CCCCN(CCCC)CC(O)c1cc(-c2ccc(Cl)cc2)nc2c(C)cccc12 (centres undefined)	7% (inactive)
O=C(Nc1ccc(Cl)cc1)NS(=O)(=O)c1c(-c2ccccc2)oc2ccccc2c1=O	15% (inactive)
Cc1cc(CN(Cc2ccccc2)Cc2nc3ccccc3[nH]2)c(O)c(CN(Cc2nc3ccccc3[nH]2)Cc2nc3ccccc3[nH]2)c1	2% (inactive)
COC1=CC2=CCC3C(CCC4(C)C(C(C)=O)CCC34)C2(C)CC1 (centres undefined)	-12% (inactive)
OC(C1CCCCN1)C1CC(c2ccccc2)Nc2c(Cl)cc(Cl)cc21 (centres undefined)	6% (inactive)

SMILES	growth inhibition
CN(C)C1=C(Cl)C(=O)c2ccccc2C1=O	15% (inactive)
CCCCCNC(=O)C1C(=O)N(CCCCC)C(=O)/C1=N\N (centres undefined)	-1% (inactive)
O=C(Nc1ccc(Cl)cc1)OCCOCCOC(=O)Nc1ccc(Cl)cc1	4% (inactive)
CCCC(CC)c1c(O)c(O)c(C(CC)CCC)c(C(CC)CCC)c1C(CC)CCC (centres undefined)	-13% (inactive)
Cc1ccc(NC(=S)SCc2ccc3c(c2)OCO3)cc1Cl	39% (inactive)
CN(C)CCCNc1ccc(O)c2c1C(=O)c1ccccc1C2=O	97% (active)
CC1=C(C(=O)Nc2ccc(Cl)c(Cl)c2)C(c2ccco2)C(C(=O)Nc2ccc(Cl)c(Cl)c2)=C(C)N1	36% (inactive)
Cc1ccccc1NC(=O)CSC(N)=O	0% (inactive)
Cc1[nH]c2ccccc2c1C(C)CC(O)c1ccccc1 (centres undefined)	8% (inactive)
Cn1c(=O)ccc2cc(C(=O)c3ccccc3)ccc21	9% (inactive)
c1ccc2c(c1)N=c1ccccc1=P21c2ccccc2Nc2ccccc21	92% (active)
Nc1[nH]cnc(=S)c1NC=O	-3% (inactive)
COC(=O)CCC(=O)c1ccc2c(c1)CC1(Cc3ccccc3C1)C2	29% (inactive)
CCC[CH2][Sn]([CH2]CCC)([O]C(=O)c1cc(F)cc(F)c1)[O][Sn]([CH2]CCC)([CH2]CCC)[O]C(=O)c1cc(F)cc(F)c1	44% (inactive)
CCOC(=O)CSC(=S)Nc1ccc(Cl)cc1	6% (inactive)
CC1(C)CC(=O)C(C(c2ccc3c(c2)OCO3)N2CCOCC2)C(=O)C1 (centres undefined)	-26% (inactive)
COC(=O)c1c(C)cccc1C(=O)c1c(C)cc(C)cc1C	4% (inactive)
C=C1C(=O)OC2CC3(C)CC(O)C(O)C(=C)C3CC12 (centres undefined)	1% (inactive)
CCOC(=O)C1=C(N)N(S(=O)(=O)c2ccc(C)cc2)CCC(C(=O)OC)=C1	-2% (inactive)
